This passage reports AC50 and outcome results from PubChem BioAssay (EPA / NIEHS).

Read-out in test [1]: Interleukin 2 (IL2), IL2 (gene 3558)
The test is described as follows: BSK_BT_xIL2: BioMAP Diversity Plus: BT Assay for Interleukin 2 (IL2) Biomarker Activity (AID 2284245). Conditions: primary human B cells with PBMC. The method in brief:
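B cell + PBMC co-culture (human primary), compound added, 24 h incubation; secreted IL-2 measured multiplexed on Luminex xMAP; gain-of-signal fit vs DMSO.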

Read-out in test [2]: Basic fibroblast growth factor (bFGF), FGF2 (gene 2247)
Nature of the test: BSK_MyoF_bFGF: BioMAP Diversity Plus: MyoF Assay for Basic fibroblast growth factor (bFGF) Biomarker Activity (AID 2284246). The settings on record: primary human lung fibroblasts. Summed up:
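ELISA-measured bFGF level serves as the read-out, taken 24 h after chemical dosing of human lung fibroblasts. Values represent signal gain over the DMSO negative control.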

Read-out in test [3]: Collagen IV, COL4A1 (gene 1282)
Nature of the test: BSK_MyoF_CollagenIV: BioMAP Diversity Plus: MyoF Assay for Collagen IV Biomarker Activity (AID 2284247). The settings on record: primary human lung fibroblasts. The method in brief:
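Steps: dose human lung fibroblasts; culture 24 h; quantify Collagen IV by ELISA; fit increase versus DMSO control. Parallel SRB total-protein staining (0.1% SRB after 10% TCA fixation, 560 nm) tracks overt cytotoxicity.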

Read-out in test [4]: Plasminogen activator inhibitor-1 (PAI1), SERPINE1 (gene 5054)
Nature of the test: BSK_MyoF_PAI1: BioMAP Diversity Plus: MyoF Assay for Plasminogen activator inhibitor-1 (PAI1) Biomarker Activity (AID 2284256).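 As to outcome: PAI-1 read 24 h after compound addition.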 The settings on record: primary human lung fibroblasts. The method in brief: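 Primary human lung fibroblasts treated with chemical for 24 h; PAI-1 levels quantified by ELISA relative to DMSO. Cytotoxicity was assessed in parallel cultures by SRB total-protein staining (0.1% SRB after 10% TCA fixation, 560 nm).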

Read-out in test [5]: Interleukin-8 (IL8), CXCL8 (gene 3576)
The test is described as follows: BSK_MyoF_IL8: BioMAP Diversity Plus: MyoF Assay for Interleukin-8 (IL8) Biomarker Activity (AID 2284261). The settings on record: primary human lung fibroblasts. The method in brief: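 Human lung fibroblast (MyoF system) cultures dosed for 24 h, then IL-8 measured by ELISA. Response taken relative to DMSO; parallel SRB total-protein staining for cytotoxicity.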

Read-out in a further test: Decorin, DCN (gene 1634)
The test is described as follows: BSK_MyoF_Decorin: BioMAP Diversity Plus: MyoF Assay for Decorin Biomarker Activity (AID 2284265). Conditions: primary human lung fibroblasts. The method in brief: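 Human lung fibroblast cultures were dosed for 24 h, and decorin was then measured by ELISA. Parallel cultures were stained with sulforhodamine B for total protein as a cytotoxicity check. Gain of signal was fitted relative to DMSO.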

Test [6] is described as follows: BSK_MyoF_SRB: Viability Assessment in the BioMAP Diversity Plus: MyoF Assay (AID 2284267).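 Also: total protein by SRB absorbance in parallel cultures as cytotoxicity measure.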 Conditions: primary human lung fibroblasts. Summed up: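 Read-out is SRB absorbance at 560 nm, reflecting total protein in parallel lung fibroblast cultures harvested 24 h after compound addition. Cells were TCA-fixed (10%) and stained with 0.1% SRB; activity is referenced to DMSO.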

Read-out in test [7]: Matrix Metallopeptidase 1 (MMP1), MMP1 (gene 4312)
Nature of the test: BSK_MyoF_MMP1: BioMAP Diversity Plus: MyoF Assay for Matrix Metallopeptidase 1 (MMP1) Biomarker Activity (AID 2284268). Conditions: primary human lung fibroblasts. Summed up: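 Human lung fibroblast primary cells; MMP1 measured by ELISA 24 h after dosing, fitted in the positive direction relative to DMSO. Parallel SRB staining (0.1%, after 10% TCA fixation, 560 nm) assesses overt cytotoxicity.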

Read-out in test [8]: Monokine induced gamma interferon (MIG), CXCL9 (gene 4283)
Nature of the test: BSK_KF3CT_MIG: BioMAP Diversity Plus: KF3CT Assay for Monokine induced gamma interferon (MIG) Biomarker Activity (AID 2284248). Conditions: primary human keratinocytes with fibroblasts. The method in brief: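 Human keratinocyte–foreskin fibroblast co-culture; MIG measured by ELISA 24 h after chemical dosing, fitted upward versus DMSO. Cytotoxicity was assessed in parallel cultures by SRB total-protein staining read at 560 nm.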

Read-out in test [9]: Vascular cell adhesion molecule 1 (VCAM1), VCAM1 (gene 7412)
The test is described as follows: BSK_BF4T_VCAM1: BioMAP Diversity Plus: BF4T Assay for Vascular cell adhesion molecule 1 (VCAM1) Biomarker Activity (AID 2284249). Conditions: primary human bronchial epithelial cells with fibroblasts. Summed up: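 Human bronchial epithelial cell and dermal fibroblast co-culture exposed 24 h. VCAM-1 measured by ELISA; parallel SRB total-protein staining for cytotoxicity. Fitted in positive direction relative to DMSO.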

Read-out in test [10]: Collagen I, COL1A1 (gene 1277)
Nature of the test: BSK_hDFCGF_CollagenI: BioMAP Diversity Plus: hDFCGF Assay for Collagen I Biomarker Activity (AID 2284250). The settings on record: primary human foreskin fibroblasts. The method in brief: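 Human skin primary fibroblasts dosed with test chemical, harvested at 24 h, Collagen I quantified by ELISA; parallel SRB staining (0.1% SRB after 10% TCA fixation, 560 nm) tracked cytotoxicity.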

Read-out in test [11]: Interferon-inducible T-cell alpha chemoattractant (ITAC), CXCL11 (gene 6373)
Nature of the test: BSK_hDFCGF_ITAC: BioMAP Diversity Plus: hDFCGF Assay for Interferon-inducible T-cell alpha chemoattractant (ITAC) Biomarker Activity (AID 2284251). The settings on record: primary human foreskin fibroblasts. The method in brief: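 ELISA readout of I-TAC after 24 h chemical exposure; human dermal foreskin fibroblast primary cells. Positive-direction fitting vs DMSO baseline. Parallel SRB total-protein staining (0.1% SRB after 10% TCA fixation, 560 nm) flags cytotoxicity.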

Read-out in test [12]: Plasminogen activator inhibitor-1 (PAI1), SERPINE1 (gene 5054)
The test is described as follows: BSK_KF3CT_PAI1: BioMAP Diversity Plus: KF3CT Assay for Plasminogen activator inhibitor-1 (PAI1) Biomarker Activity (AID 2284252). Conditions: primary human keratinocytes with fibroblasts. The method in brief:
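ELISA read-out of PAI-1 taken 24 h after chemical treatment of a human skin primary co-culture of keratinocytes and foreskin fibroblasts. Increases over DMSO-treated wells defined activity.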

Read-out in test [13]: Interleukin-8 (IL8), CXCL8 (gene 3576)
The test is described as follows: BSK_KF3CT_IL8: BioMAP Diversity Plus: KF3CT Assay for Interleukin-8 (IL8) Biomarker Activity (AID 2284254). Conditions: primary human keratinocytes with fibroblasts. The method in brief: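 Human keratinocyte/foreskin fibroblast co-culture dosed 24 h; IL-8 measured by ELISA relative to DMSO. Parallel cultures stained with SRB for total protein to flag cytotoxicity.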

Read-out in test [14]: Macrophage Inflammatory Protein-1 Alpha (MIP1a), CCL3 (gene 6348)
The test is described as follows: BSK_IMphg_MIP1a: BioMAP Diversity Plus: IMphg Assay for Macrophage Inflammatory Protein-1 Alpha (MIP1a) Biomarker Activity (AID 2284255). The settings on record: primary human endothelial cells with macrophages. Summed up:
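Co-culture of human venular endothelial cells and macrophages exposed to compounds for 24 h; MIP-1a measured by ELISA relative to DMSO. Cytotoxicity assessed in parallel cultures by sulforhodamine B total-protein staining at 560 nm.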

Read-out in another test: CD69, CD69 (gene 969)
Nature of the test: BSK_IMphg_CD69: BioMAP Diversity Plus: IMphg Assay for CD69 Biomarker Activity (AID 2284257). Conditions: primary human endothelial cells with macrophages. The method in brief: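 Human venular endothelial cells co-cultured with macrophages; CD69 quantified by ELISA 24 h after compound addition. Activity fitted in the positive direction relative to DMSO baseline; cytotoxicity tracked in parallel cultures via SRB total-protein staining.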

Read-out in test [15]: Eotaxin 3, CCL26 (gene 10344)
Nature of the test: BSK_BF4T_Eotaxin3: BioMAP Diversity Plus: BF4T Assay for Eotaxin 3 Biomarker Activity (AID 2284258). Conditions: primary human bronchial epithelial cells with fibroblasts. The method in brief:
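Co-culture of human bronchial epithelial cells and dermal fibroblasts, exposed to chemicals for 24 h versus DMSO. Eotaxin-3 quantified by ELISA; cytotoxicity checked in parallel cultures by sulforhodamine B total-protein staining.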

Read-out in test [16]: Monocyte Chemoattractant Protein-1 (MCP1), CCL2 (gene 6347)
The test is described as follows: BSK_BF4T_MCP1: BioMAP Diversity Plus: BF4T Assay for Monocyte Chemoattractant Protein-1 (MCP1) Biomarker Activity (AID 2284259). The settings on record: primary human bronchial epithelial cells with fibroblasts. Summed up: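 Co-culture of bronchial epithelial cells and dermal fibroblasts dosed with chemical; MCP-1 measured by ELISA 24 h later. Activity fitted in positive direction versus DMSO; cytotoxicity checked by SRB staining in parallel cultures.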

Read-out in another test: CD90, THY1 (gene 7070)
Nature of the test: BSK_BF4T_CD90: BioMAP Diversity Plus: BF4T Assay for CD90 Biomarker Activity (AID 2284262). The settings on record: primary human bronchial epithelial cells with fibroblasts. Summed up:
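Co-culture of human bronchial epithelial cells and dermal fibroblasts, 24 h compound exposure. Cell-surface CD90 measured by ELISA relative to DMSO; parallel SRB total-protein staining for cytotoxicity.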

Read-out in the next test: KRT18 (gene 3875)
Nature of the test: BSK_BF4T_Keratin818: BioMAP Diversity Plus: BF4T Assay for Keratin 818 Biomarker Activity (AID 2284266). The settings on record: primary human bronchial epithelial cells with fibroblasts. Summed up: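 Co-culture of human bronchial epithelial cells and dermal fibroblasts, chemical exposure 24 h. Keratin 8/18 measured by ELISA; positive-direction fit vs DMSO. SRB total protein run in parallel cultures for cytotoxicity.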

Each structure is given as a SMILES string. “And” between values parts separate entries of the source, which are not always exact repeats. Equal entries are not always repeated. Where a structure was tested more than once in an assay, its records may differ in their call. The source made the active and inactive calls. The calls were made as follows: active = hit-call score of the fitted dose curve at least 0.9, where 1 is the maximum; inactive = score below 0.9.

By AC50 is commonly meant the concentration at which the activity in the assay is half-maximal. Take `CC(C)Nc1ccc(Nc2ccccc2)cc1`: the AC50 in test [1] is 5.05 µM (active); in test [2] it was 30.5 µM (active); in test [3], 20 µM (active); in test [4] it was 30.6 µM (active); in [6], 20 µM (active). The outcome in test [5] was “inactive”; with Decorin, DCN (gene 1634), “inactive”; in [7] it was “inactive”.

For `O=C(O)C(F)(OC(F)(F)C(F)(F)C(F)(F)F)C(F)(F)F` (stereo unspecified), the outcome in test [1], in test [2], in [3], in test [8], in [9] and in test [10] was inactive. Further, the outcome in test [11] is “inactive”; in test [12] it was “inactive”; in [13], “inactive”; in test [14], “inactive”; in test [4], “inactive”; with CD69, CD69 (gene 969), “inactive”. Further, the outcome was “inactive” in test [15]; “inactive” in [16]; “inactive” in test [5]; “inactive” with CD90, THY1 (gene 7070); “inactive” with Decorin, DCN (gene 1634); “inactive” with KRT18 (gene 3875). The outcome in test [6] and in test [7] was inactive.

Consider `CCOP(=S)(OCC)SCS(=O)(=O)CC`, for which the outcome was “inactive” in [1]; “inactive” in [2]; “inactive” in [3]; “inactive” in test [4]; “inactive” in test [5]; “inactive” with Decorin, DCN (gene 1634). The result in test [6] and in [7] was inactive.

Regarding `C=CC(=O)OCC(F)(F)C(F)F`, the AC50 in test [1] is 30.6 µM (active) and 34.5 µM (active); in test [3], 45.7 µM (active); in test [8], 52.2 µM (active); in test [9], 30 µM (active); in test [11], 12.7 µM (active) and 18.4 µM (active); in test [6] it was 41.2 µM (active). Besides, the AC50 in [7] was 44 µM (active). In addition, the result in [2], in test [3], in test [8], in [9], in [10] and in test [12] was inactive. Also, the outcome is “inactive” in test [13]; “inactive” in [14]; “inactive” in test [4]; “inactive” in the test with CD69, CD69 (gene 969); “inactive” in test [15]; “inactive” in test [16]. For the same compound, the outcome in test [5] is “inactive”; in the test with CD90, THY1 (gene 7070), “inactive”; with Decorin, DCN (gene 1634), “inactive”; with KRT18 (gene 3875) it was “inactive”; in [6], “inactive”; in test [7], “inactive”.
